Results reported in PubChem BioAssay (EPA / NIEHS).
Inconclusive results are not listed. The source made the active and inactive calls. How the source made its calls, unless noted: active means hit-call score of the fitted dose curve at least 0.9, where 1 is the maximum; inconclusive means response in the unintended direction; inactive means score below 0.9.

How the values were obtained:
[1] = molecular target: Retinoic acid receptor RXR-alpha (Homo sapiens) (UniProt P19793); assay: ATG_RXRa_TRANS: Attagene TRANS-FACTORIAL HepG2 Assay for human Retinoid X Receptor alpha (RXRa) (AID 2283012)
In short: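 Read-out: fluorescent reporter-transcript fragments quantified by capillary electrophoresis after RT-PCR. Transiently transfected HepG2 cells carrying GAL4-UAS reporters and NR-GAL4 chimeras were exposed to chemical for 24 h; activity scored as increase over DMSO.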

[2] = molecular target: human Retinoid X Receptor beta (RXRb), RXRB (gene 6257) (UniProt P28702); assay: ATG_RXRb_TRANS: Attagene TRANS-FACTORIAL HepG2 Assay for human Retinoid X Receptor beta (RXRb) (AID 2283013)
In short: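 Read-out: reporter mRNA induction via RT-PCR plus capillary electrophoresis fluorescence, analysed as signal increase relative to DMSO. Cells were human HepG2, transiently transfected with GAL4-UAS reporter constructs and chimeric receptor-Gal4 fusions, dosed for 24 h.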

[3] = molecular target: human Thyroid Receptor alpha (THRa1), THRA (gene 7067) (UniProt P10827); assay: ATG_THRa1_TRANS: Attagene TRANS-FACTORIAL HepG2 Assay for human Thyroid Receptor alpha (THRa1) (AID 2283014)
In short: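 Transient HepG2 transfection, NR-Gal4 chimera driving GAL4-UAS reporters; 24 h compound exposure; total RNA, oligo(dT) RT, PCR, fluorescent primer extension, capillary electrophoresis. Upward direction vs DMSO control.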

[4] = read-out: E-selectin (Homo sapiens) (UniProt P16581); assay: BSK_3C_Eselectin: BioMAP Diversity Plus: 3C Assay for Eselectin Biomarker Activity (AID 2283015; active means hit-call score of the fitted dose curve at least 0.9, where 1 is the maximum; inactive means score below 0.9;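 further: cell surface E-selectin protein quantified by ELISA 24 h after dosing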); settings: primary human endothelial cells (HUVEC); actives raise or lower the signal
In short: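 HUVEC, 3C stimulation; compound exposure 24 h; E-selectin by ELISA; gain- or loss-of-signal fitted bidirectionally vs DMSO baseline.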

[5] = read-out: Interleukin-1 alpha (IL1a), IL1A (gene 3552); assay: BSK_BE3C_IL1a: BioMAP Diversity Plus: BE3C Assay for Interleukin-1 alpha (IL1a) Biomarker Activity (AID 2283016; active means hit-call score of the fitted dose curve at least 0.9, where 1 is the maximum; inactive means score below 0.9); settings: primary human bronchial epithelial cells; actives raise or lower the signal
In short: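 ELISA read-out of IL-1a from human lung bronchial epithelial primary cells, 24 h post-dose. Gain or loss of signal fitted relative to DMSO negative control.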

[6] = read-out: Monocyte Chemoattractant Protein-1 (MCP1), CCL2 (gene 6347); assay: BSK_3C_MCP1: BioMAP Diversity Plus: 3C Assay for Monocyte Chemoattractant Protein-1 (MCP1) Biomarker Activity (AID 2283017; active means hit-call score of the fitted dose curve at least 0.9, where 1 is the maximum; inactive means score below 0.9); settings: primary human endothelial cells (HUVEC); actives raise or lower the signal
In short: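 HUVEC, 3C system; 24 h chemical exposure; MCP-1 by ELISA; bidirectional curve fit vs DMSO baseline.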

[7] = read-out: Monocyte Chemoattractant Protein-1 (MCP1), CCL2 (gene 6347); assay: BSK_4H_MCP1: BioMAP Diversity Plus: 4H Assay for Monocyte Chemoattractant Protein-1 (MCP1) Biomarker Activity (AID 2283018; active means hit-call score of the fitted dose curve at least 0.9, where 1 is the maximum; inactive means score below 0.9); settings: primary human endothelial cells (HUVEC); actives raise or lower the signal
In short: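 HUVEC primary cells, 24 h post-dose, MCP-1 by ELISA. Gain or loss of signal fitted bidirectionally vs DMSO baseline. Cytotoxicity: SRB stain (0.1% after 10% TCA fixation), read 560 nm, parallel cultures.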

[8] = read-out: Human Leukocyte Antigen - DR isotype (HLADR), HLA-DRA (gene 3122); assay: BSK_3C_HLADR: BioMAP Diversity Plus: 3C Assay for Human Leukocyte Antigen - DR isotype (HLADR) Biomarker Activity (AID 2283019; active means hit-call score of the fitted dose curve at least 0.9, where 1 is the maximum; inactive means score below 0.9); settings: primary human endothelial cells (HUVEC); actives raise or lower the signal
In short: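 HUVEC, 3C stimulation, 24 h post-dose; HLA-DR by ELISA; bidirectional curve fit vs DMSO baseline; gain or loss of signal scored.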

[9] = read-out: Interleukin-8 (IL8), CXCL8 (gene 3576); assay: BSK_3C_IL8: BioMAP Diversity Plus: 3C Assay for Interleukin-8 (IL8) Biomarker Activity (AID 2283020; active means hit-call score of the fitted dose curve at least 0.9, where 1 is the maximum; inactive means score below 0.9); settings: primary human endothelial cells (HUVEC); actives raise or lower the signal
In short: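 HUVEC, 3C stimulation; 24 h compound exposure; IL-8 read by ELISA; gain or loss of signal fitted relative to DMSO control.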

[10] = read-out: Monokine induced gamma interferon (MIG), CXCL9 (gene 4283); assay: BSK_3C_MIG: BioMAP Diversity Plus: 3C Assay for Monokine induced gamma interferon (MIG) Biomarker Activity (AID 2283021; active means hit-call score of the fitted dose curve at least 0.9, where 1 is the maximum; inactive means score below 0.9); settings: primary human endothelial cells (HUVEC); actives raise or lower the signal
In short: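 HUVEC, 3C system; 24 h chemical exposure; MIG by ELISA; bidirectional fit vs DMSO baseline.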

[11] = BSK_3C_SRB: Viability Assessment in the BioMAP Diversity Plus: 3C Assay (AID 2283023; active means hit-call score of the fitted dose curve at least 0.9, where 1 is the maximum; inactive means score below 0.9;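 further: fitted both ways against DMSO so a hit may be signal rise or drop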); settings: primary human endothelial cells (HUVEC)
In short: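 HUVEC, 24 h post-dose; 10% TCA fix, 0.1% SRB stain, A560 nm. Bidirectional curve fit vs DMSO negative control.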

[12] = read-out: Matrix Metallopeptidase 1 (MMP1), MMP1 (gene 4312); assay: BSK_BE3C_MMP1: BioMAP Diversity Plus: BE3C Assay for Matrix Metallopeptidase 1 (MMP1) Biomarker Activity (AID 2283024; active means hit-call score of the fitted dose curve at least 0.9, where 1 is the maximum; inactive means score below 0.9); settings: primary human bronchial epithelial cells; actives raise or lower the signal
In short: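 ELISA read-out of MMP1 in human lung bronchial epithelial primary cultures, 24 h post-dose; bidirectional curve fit vs DMSO baseline, gain or loss of signal scored.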

[13] = BSK_3C_Vis: BioMAP Diversity Plus: 3C Assay for Morphology Visualization (AID 2283025; active means hit-call score of the fitted dose curve at least 0.9, where 1 is the maximum; inactive means score below 0.9;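 further: light microscopy image of cell morphology used as background control; cells imaged 24 h after dosing; fitted both ways so gain or loss versus DMSO counts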); settings: primary human endothelial cells (HUVEC)
In short: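 HUVEC, 3C system; light microscopy of morphology at 24 h post-dose. Bidirectional fit vs DMSO baseline. Secondary readout, background-control function.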

[14] = read-out: Pselectin, SELP (gene 6403); assay: BSK_4H_Pselectin: BioMAP Diversity Plus: 4H Assay for Pselectin Biomarker Activity (AID 2283026; active means hit-call score of the fitted dose curve at least 0.9, where 1 is the maximum; inactive means score below 0.9); settings: primary human endothelial cells (HUVEC); actives raise or lower the signal
In short: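 HUVEC, 24 h chemical exposure; P-selectin read by ELISA. Bidirectional curve fit vs DMSO baseline; gain or loss of signal scored.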

[15] = BSK_4H_SRB: Viability Assessment in the BioMAP Diversity Plus: 4H Assay (AID 2283027; active means hit-call score of the fitted dose curve at least 0.9, where 1 is the maximum; inactive means score below 0.9;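 further: cells exposed to compound for 24 h before staining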); settings: primary human endothelial cells (HUVEC)
In short: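 Cytotoxicity read-out in primary human endothelial cells: after 24 h compound exposure, cells were TCA-fixed (10%), stained with 0.1% SRB and absorbance taken at 560 nm. Values fitted in both directions relative to DMSO.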

[16] = BSK_BE3C_SRB: Viability Assessment in the BioMAP Diversity Plus: BE3C Assay (AID 2283028; active means hit-call score of the fitted dose curve at least 0.9, where 1 is the maximum; inactive means score below 0.9;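 further: fitted both ways so AC50 may mark signal gain or loss versus DMSO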); settings: primary human bronchial epithelial cells
In short: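 Primary human bronchial epithelium; chemical dosing, 24 h; 10% TCA fix, 0.1% SRB stain, A560; bidirectional fit vs DMSO baseline.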

[17] = read-out: Thrombomodulin, THBD (gene 7056); assay: BSK_3C_Thrombomodulin: BioMAP Diversity Plus: 3C Assay for Thrombomodulin Biomarker Activity (AID 2283029; active means hit-call score of the fitted dose curve at least 0.9, where 1 is the maximum; inactive means score below 0.9); settings: primary human endothelial cells (HUVEC); actives raise or lower the signal
In short: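 HUVEC, 3C conditions; compound 24 h; thrombomodulin by ELISA; bidirectional curve fit vs DMSO baseline; parallel SRB total-protein staining for cytotoxicity.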

[18] = read-out: Urokinase-type plasminogen activator receptor (uPAR), PLAUR (gene 5329); assay: BSK_4H_uPAR: BioMAP Diversity Plus: 4H Assay for Urokinase-type plasminogen activator receptor (uPAR) Biomarker Activity (AID 2283030; active means hit-call score of the fitted dose curve at least 0.9, where 1 is the maximum; inactive means score below 0.9); settings: primary human endothelial cells (HUVEC); actives raise or lower the signal
In short: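 HUVEC, 24 h post-dose; uPAR by ELISA; bidirectional fit vs DMSO baseline.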

[19] = read-out: Vascular endothelial growth factor receptor 2 (Homo sapiens) (UniProt P35968); assay: BSK_4H_VEGFRII: BioMAP Diversity Plus: 4H Assay for Vascular endothelial growth factor receptor 2 (VEGFR2) Biomarker Activity (AID 2283031; active means hit-call score of the fitted dose curve at least 0.9, where 1 is the maximum; inactive means score below 0.9); settings: primary human endothelial cells (HUVEC); actives raise or lower the signal
In short: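 HUVEC (human primary), 4H system; 24 h post-dose; VEGFRII by ELISA; bidirectional curve fit vs DMSO baseline; gain or loss of signal scored.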

[20] = molecular target: human Vitamin D Receptor (VDR), VDR (gene 7421) (UniProt P11473); assay: ATG_VDR_TRANS: Attagene TRANS-FACTORIAL HepG2 Assay for human Vitamin D Receptor (VDR) (AID 2283022)
In short: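 RT-PCR/capillary electrophoresis read-out of reporter mRNA induction in transiently transfected HepG2; 24 h dosing; chimeric NR-Gal4 (TRANS format); gain-of-signal fit against DMSO baseline.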

Chain of human Retinoid X Receptor beta (RXRb), RXRB (gene 6257) (P28702 whole entry, looked up, the tested form may be a part): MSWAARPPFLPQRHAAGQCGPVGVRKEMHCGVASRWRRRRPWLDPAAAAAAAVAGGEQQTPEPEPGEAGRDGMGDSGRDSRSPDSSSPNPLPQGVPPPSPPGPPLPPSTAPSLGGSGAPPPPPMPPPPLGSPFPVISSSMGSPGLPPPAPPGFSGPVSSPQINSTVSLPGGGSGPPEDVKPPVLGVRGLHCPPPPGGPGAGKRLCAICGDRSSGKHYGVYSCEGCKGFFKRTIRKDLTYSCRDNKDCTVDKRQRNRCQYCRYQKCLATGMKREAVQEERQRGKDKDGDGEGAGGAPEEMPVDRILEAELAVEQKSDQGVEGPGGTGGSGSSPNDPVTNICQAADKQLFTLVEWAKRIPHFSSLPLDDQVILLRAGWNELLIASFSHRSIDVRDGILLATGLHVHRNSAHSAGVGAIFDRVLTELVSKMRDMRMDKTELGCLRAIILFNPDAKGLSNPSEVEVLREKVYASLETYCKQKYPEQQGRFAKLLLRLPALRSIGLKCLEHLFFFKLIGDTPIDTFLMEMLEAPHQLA
Chain of human Thyroid Receptor alpha (THRa1), THRA (gene 7067) (P10827 whole entry, looked up, the tested form may be a part): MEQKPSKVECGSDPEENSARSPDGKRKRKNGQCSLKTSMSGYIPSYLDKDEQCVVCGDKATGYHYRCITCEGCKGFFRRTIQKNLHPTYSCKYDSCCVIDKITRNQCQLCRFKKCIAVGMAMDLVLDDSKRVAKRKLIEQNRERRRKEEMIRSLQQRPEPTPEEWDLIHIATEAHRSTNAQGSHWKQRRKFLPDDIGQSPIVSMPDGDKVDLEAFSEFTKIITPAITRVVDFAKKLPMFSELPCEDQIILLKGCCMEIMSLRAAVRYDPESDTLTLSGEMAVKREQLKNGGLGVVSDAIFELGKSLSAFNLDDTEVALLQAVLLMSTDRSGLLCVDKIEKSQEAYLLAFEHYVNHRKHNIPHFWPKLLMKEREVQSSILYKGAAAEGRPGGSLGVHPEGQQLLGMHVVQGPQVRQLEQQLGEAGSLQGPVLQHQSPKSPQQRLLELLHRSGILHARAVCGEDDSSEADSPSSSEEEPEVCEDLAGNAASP
Chain of Retinoic acid receptor RXR-alpha (Homo sapiens) (P19793 whole entry, looked up, the tested form may be a part): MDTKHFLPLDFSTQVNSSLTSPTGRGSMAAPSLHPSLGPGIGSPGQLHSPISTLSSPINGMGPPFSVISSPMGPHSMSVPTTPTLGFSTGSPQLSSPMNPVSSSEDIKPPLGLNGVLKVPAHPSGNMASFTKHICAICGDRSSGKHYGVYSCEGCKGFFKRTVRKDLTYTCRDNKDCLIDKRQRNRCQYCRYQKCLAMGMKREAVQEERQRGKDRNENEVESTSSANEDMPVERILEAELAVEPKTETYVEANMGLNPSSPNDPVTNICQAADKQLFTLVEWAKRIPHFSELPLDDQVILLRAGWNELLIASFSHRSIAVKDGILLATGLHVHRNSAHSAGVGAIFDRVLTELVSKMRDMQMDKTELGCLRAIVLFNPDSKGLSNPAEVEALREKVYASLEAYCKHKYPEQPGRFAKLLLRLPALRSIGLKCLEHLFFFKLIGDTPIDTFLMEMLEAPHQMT
Chain of human Vitamin D Receptor (VDR), VDR (gene 7421) (P11473 whole entry, looked up, the tested form may be a part): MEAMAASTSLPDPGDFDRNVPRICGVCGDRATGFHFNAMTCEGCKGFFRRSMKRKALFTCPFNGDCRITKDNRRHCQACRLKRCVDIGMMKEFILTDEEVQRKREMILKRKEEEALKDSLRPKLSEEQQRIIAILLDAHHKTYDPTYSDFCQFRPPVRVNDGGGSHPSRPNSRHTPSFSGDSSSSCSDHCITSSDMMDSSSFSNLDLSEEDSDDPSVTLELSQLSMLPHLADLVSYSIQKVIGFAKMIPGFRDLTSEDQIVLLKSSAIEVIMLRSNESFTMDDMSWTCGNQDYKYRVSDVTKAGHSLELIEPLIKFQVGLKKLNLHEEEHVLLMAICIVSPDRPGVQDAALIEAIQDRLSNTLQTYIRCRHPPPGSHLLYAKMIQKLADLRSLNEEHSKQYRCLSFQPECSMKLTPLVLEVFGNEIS
Chain of E-selectin (Homo sapiens) (P16581 whole entry, looked up): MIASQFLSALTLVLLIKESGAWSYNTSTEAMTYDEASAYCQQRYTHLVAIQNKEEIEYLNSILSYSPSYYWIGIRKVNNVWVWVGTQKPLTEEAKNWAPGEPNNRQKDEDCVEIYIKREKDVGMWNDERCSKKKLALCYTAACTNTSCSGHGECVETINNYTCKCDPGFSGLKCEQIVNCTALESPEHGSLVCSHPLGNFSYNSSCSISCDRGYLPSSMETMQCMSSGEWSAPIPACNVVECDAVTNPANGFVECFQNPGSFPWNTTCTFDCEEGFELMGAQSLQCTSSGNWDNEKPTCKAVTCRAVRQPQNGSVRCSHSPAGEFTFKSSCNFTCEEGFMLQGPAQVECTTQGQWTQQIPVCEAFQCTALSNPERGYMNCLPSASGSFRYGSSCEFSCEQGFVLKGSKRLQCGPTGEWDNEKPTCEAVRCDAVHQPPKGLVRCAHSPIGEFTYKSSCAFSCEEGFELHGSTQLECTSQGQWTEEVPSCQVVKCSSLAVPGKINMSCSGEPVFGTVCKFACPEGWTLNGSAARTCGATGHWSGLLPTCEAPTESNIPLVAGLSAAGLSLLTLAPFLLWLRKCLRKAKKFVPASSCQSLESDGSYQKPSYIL

With `CCCCC(CC)(CO)CO` the outcome [1] was “inactive” and the outcome [2] was “inactive”.
With `CC/C=C\CC/C=C/CO` the outcome [1] was “inactive”, the outcome [2] was “inactive” and the outcome [3] was “inactive”.
With `C=CC(=O)OCCC#N` the outcome [1] was “inactive”, the outcome [2] was “inactive” and the outcome [3] was “inactive”.
For `CCC(=O)O[C@@H]1C[C@H]2CC[C@]1(C)C2(C)C`, the outcome [1] was “inactive” and the outcome [2] was “inactive”.
In the case of `CCCCCCCCSCCO`, the outcome [1] is reported as “inactive” and the outcome [2] is reported as “inactive”.
With `CC(C)(C)c1ccc(C(=O)O)cc1` the outcome [1] was “inactive” and the outcome [2] was “inactive”.
With `CC1=CC[C@@]23C[C@@H]1C(C)(C)[C@@H]2CC[C@H]3C` the outcome [1] was “inactive” and the AC50 [2] was 58.9 µM (active).
With `CCCCCCOC(=O)CCC` the outcome [1] was “inactive” and the outcome [2] was “inactive”.
With `CCO/C=C1\N=C(c2ccccc2)OC1=O` the outcome [1] was “inactive” and the outcome [2] was “inactive”.
With `CCOCCOCCOCC` the outcome [1] was “inactive”.
With `CC(=O)NCCO` the outcome [1] was “inactive” and the outcome [2] was “inactive”.
For `Cc1ncc([N+](=O)[O-])n1CCO`, the outcome [1] was “inactive” and the outcome [2] was “inactive”.
For `O=C(O)c1cccnc1C(=O)O`, the outcome [1] was “inactive” and the outcome [2] was “inactive”.
For `CC1=C(Br)C(=O)C(Br)=C/C1=C(/c1ccccc1S(=O)(=O)O)c1cc(Br)c(O)c(Br)c1C`, the outcome [1] was “inactive”.
For `CCCCCC(C)=O`, the outcome [1] was “inactive” and the outcome [2] was “inactive”.
For `NCc1ccco1`, the outcome [1] was “inactive” and the outcome [2] was “inactive”.
For `CCCCCCOCCOCCO`, the outcome [1] was “inactive”.
With `O=c1[nH]c(=O)c2cn[nH]c2[nH]1` the outcome [1] was “inactive”.
In the case of `CCCCCCCCc1ccc(S(=O)(=O)O)cc1`, the outcome [1] is reported as “inactive” and the outcome [2] is reported as “inactive”.
For `CN(C)c1ccncc1`, the outcome [1] was “inactive”.
In the case of `Cc1c(OCC(F)(F)F)ccnc1CS(=O)c1nc2ccccc2[nH]1` (centres undefined), the outcome [1] is reported as “inactive”.
With `COc1ccccc1[N+](=O)[O-]` the outcome [1] was “inactive”.
For `CCCCCCC(=O)c1ccccc1`, the outcome [1] was “inactive”.
In the case of `COC(C)(C)CCCC(C)CC=O` (centres undefined), the outcome [1] is reported as “inactive”.
For `O=C1OC(=O)c2c(Cl)c(Cl)c(Cl)c(Cl)c21`, the outcome [1] was “inactive”, the outcome [2] was “inactive” and the outcome [3] was “inactive”.
For `Cc1ccc(-c2ccccc2)cc1`, the outcome [1] was “inactive” and the outcome [2] was “inactive”.
With `CC(=O)OCCCc1ccccc1` the outcome [1] was “inactive” and the outcome [2] was “inactive”.
With `CC(=O)CC(=O)Nc1ccc(C)cc1C` the outcome [1] was “inactive”.
With `CC1CCC(C(C)C)C(O)C1` (centres undefined) the outcome [1] was “inactive”.
For `O=C(O)CCCCCCCCCCCC(=O)O`, the outcome [1] was “inactive”.
For `C=Cc1ccc(C(C)(C)C)cc1`, the outcome [1] was “inactive” and the outcome [2] was “inactive”.
With `CCCCCCC(O)CCCCCCCCCCC(=O)O` (centres undefined) the outcome [1] was “inactive” and the AC50 [2] was 22.7 µM (active).
With `COc1cc(CCC(C)=O)ccc1O` the outcome [1] was “inactive”.
In the case of `O=C(Nc1ccc([N+](=O)[O-])cc1)Nc1ccc([N+](=O)[O-])cc1` (tested in a mixture with another compound), the outcome [1] is reported as “inactive” and the outcome [2] is reported as “inactive”.
For `CC(=O)c1ccccn1`, the outcome [1] was “inactive”, the outcome [2] was “inactive” and the outcome [3] was “inactive”.
For `COCCc1ccc(OCC(O)CNC(C)C)cc1` (centres undefined), the outcome [1] was “inactive”.
In the case of `N#Cc1cscn1`, the outcome [1] is reported as “inactive”.
With `O=C(O)c1ccc(O)cc1` the outcome [1] was “inactive”, the outcome [2] was “inactive” and the outcome [3] was “inactive”.
With `COc1ccc(OC)c(N=Nc2c(O)ccc3ccccc23)c1` the outcome [1] was “inactive”, the outcome [2] was “inactive” and the outcome [3] was “inactive”. For the same compound, the outcome [4] was “inactive”, the AC50 [5] was 2.11 µM (active) and the AC50 [6] was 20 µM (active). The outcome [7] was “inactive”, the AC50 [8] was 10.9 µM (active) and the outcome [9] was “inactive”. The outcome [10] was “inactive”, the outcome [11] was “inactive” and the outcome [12] was “inactive”. The AC50 [13] was 13 µM (active), the AC50 [14] was 5.42 µM (active) and the outcome [15] was “inactive”. The AC50 [16] was 5.55 µM (active), the AC50 [17] was 9.48 µM (active) and the outcome [18] was “inactive”. For the same compound, the outcome [19] was “inactive”.
For `NCCNc1cccc2ccccc12`, the outcome [1] was “inactive”, the outcome [2] was “inactive” and the outcome [3] was “inactive”. The outcome [20] was “inactive”.
